# Results taken from PubChem BioAssay AID1159580 (chemical genetic matrix, 2015).
# Where “and” joins values, the source holds several entries; their conditions need not be identical. Equal values may be shown once. The campaign covered roughly 5,500 compounds. About 2,000 (36%) were called active. Another 18% or so got no clear call; they are omitted. Some of the results follow. Values without a mark were called inactive. Cut-off read from the data, not from the text of the source: active = normalized growth mostly below about 0.91 (no sharp cut-off); inconclusive = no clear call, values can overlap the other calls; inactive = mostly above about 0.92.
# Test: chemical genetic growth profiling, strain panel (AID 1159580);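 note: tested at 20 µM; growth read once vehicle control cultures reached saturation at 30 °C; 1 = growth at the plate median or of vehicle wells; lower values mean less growth of the strain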
# Settings: S. cerevisiae deletion strains, growth OD
structure (smiles),measurement,setting,value
CC(=O)O[C@]1(C(C)=O)CCC2C3C[C@H](C)C4=CC(=O)CC[C@]4(C)C3CC[C@@]21C (stereo partly drawn),normalized growth,"locus YAL021C, strain ccr4, active compounds read low",1
same,normalized growth,"locus YAL026C, strain drs2, active compounds read low",0.992
same,normalized growth,"locus YAL030W, strain snc1, active compounds read low",0.968
same,normalized growth,"locus YBL061C, strain skt5, active compounds read low",0.964
same,normalized growth,"locus YBR009C, strain hhf1, active compounds read low",0.955
same,normalized growth,"locus YBR021W, strain FUR4, active compounds read low",0.993
same,normalized growth,"locus YBR023C, strain chs3, active compounds read low",0.924
same,normalized growth,"locus YBR171W, strain sec66, active compounds read low",0.95
same,normalized growth,"locus YBR229C, strain ROT2, active compounds read low",0.993
same,normalized growth,"locus YBR231C, strain swc5, active compounds read low",0.971
same,normalized growth,"locus YBR279W, strain paf1, active compounds read low",0.97
same,normalized growth,"locus YCL011C, strain gbp2, active compounds read low",0.931
same,normalized growth,"locus YCL016C, strain dcc1, active compounds read low",0.916
same,normalized growth,"locus YCL029C, strain bik1, active compounds read low",0.957
same,normalized growth,"locus YCL061C, strain MRC1, active compounds read low",0.965
same,normalized growth,"locus YCL069W, strain vba3, active compounds read low",0.958
same,normalized growth,"locus YCR088W, strain abp1, active compounds read low",0.961
same,normalized growth,"locus YDL005C, strain med2, active compounds read low",0.959
same,normalized growth,"locus YDL035C, strain GPR1, active compounds read low",1.01
same,normalized growth,"locus YDL040C, strain nat1, active compounds read low",0.971
same,normalized growth,"locus YDL074C, strain BRE1, active compounds read low",0.983
same,normalized growth,"locus YDL101C, strain DUN1, active compounds read low",0.993
same,normalized growth,"locus YDL185W, strain tfp1, active compounds read low",0.956
same,normalized growth,"locus YDL192W, strain arf1, active compounds read low",0.966
same,normalized growth,"locus YDR001C, strain nth1, active compounds read low",0.97
same,normalized growth,"locus YDR069C, strain doa4, active compounds read low",0.992
same,normalized growth,"locus YDR101C, strain arx1, active compounds read low",0.999
same,normalized growth,"locus YDR137W, strain rgp1, active compounds read low",0.839 (active)
same,normalized growth,"locus YDR150W, strain NUM1, active compounds read low",0.99
same,normalized growth,"locus YDR159W, strain sac3, active compounds read low",0.971
same,normalized growth,"locus YDR162C, strain NBP2, active compounds read low",0.993
same,normalized growth,"locus YDR195W, strain ref2",1.07
same,normalized growth,"locus YDR297W, strain sur2, active compounds read low",0.971
same,normalized growth,"locus YDR318W, strain mcm21, active compounds read low",0.961
same,normalized growth,"locus YDR334W, strain swr1, active compounds read low",0.96
same,normalized growth,"locus YDR335W, strain msn5, active compounds read low",0.971
same,normalized growth,"locus YDR388W, active compounds read low",0.989
same,normalized growth,"locus YDR392W, strain spt3, active compounds read low",0.635 (active)
same,normalized growth,"locus YDR502C, strain sam2, active compounds read low",0.954
same,normalized growth,"locus YEL003W, strain gim4, active compounds read low",0.987
same,normalized growth,"locus YEL037C, strain rad23, active compounds read low",0.962
same,normalized growth,"locus YEL061C, strain CIN8 (second series), active compounds read low",0.97
same,normalized growth,"locus YEL061C, strain CIN8, active compounds read low",0.991
same,normalized growth,"locus YER015W, strain faa2, active compounds read low",0.969
same,normalized growth,"locus YER016W, strain bim1, active compounds read low",0.975
same,normalized growth,"locus YER110C, active compounds read low",0.96
same,normalized growth,"locus YER111C, strain swi4, active compounds read low",0.96
same,normalized growth,"locus YER155C, strain BEM2 (second series), active compounds read low",0.976
same,normalized growth,"locus YER155C, strain BEM2, active compounds read low",0.98
same,normalized growth,"locus YER167W, strain BCK2, active compounds read low",0.977
same,normalized growth,"locus YFR010W, strain ubp6, active compounds read low",0.981
same,normalized growth,"locus YGL078C, strain dbp3, active compounds read low",0.982
same,normalized growth,"locus YGL086W, strain mad1, active compounds read low",0.995
same,normalized growth,"locus YGL167C, strain pmr1, active compounds read low",0.948
same,normalized growth,"locus YGL173C, strain kem1, active compounds read low",0.969
same,normalized growth,"locus YGL227W, strain vid30, active compounds read low",0.969
same,normalized growth,"locus YGL240W, strain doc1, active compounds read low",0.98
same,normalized growth,"locus YGL248W, strain PDE1, active compounds read low",0.992
same,normalized growth,"locus YGL253W, strain hxk2, active compounds read low",0.91
same,normalized growth,"locus YGR135W, strain pre9, active compounds read low",0.912
same,normalized growth,"locus YGR252W, strain gcn5, active compounds read low",0.926
same,normalized growth,"locus YHR013C, strain ard1, active compounds read low",0.968
same,normalized growth,"locus YHR027C, strain rpn1, active compounds read low",0.984
same,normalized growth,"locus YHR030C, strain SLT2, active compounds read low",0.997 and 0.999
same,normalized growth,"locus YHR079C, strain IRE1 (second series), active compounds read low",0.979
same,normalized growth,"locus YHR079C, strain IRE1, active compounds read low",0.98
same,normalized growth,"locus YHR094C, strain hxt1, active compounds read low",0.991
same,normalized growth,"locus YHR129C, strain ARP1, active compounds read low",0.993
same,normalized growth,"locus YHR142W, strain chs7, active compounds read low",0.841 (active)
same,normalized growth,"locus YHR200W, strain rpn10, active compounds read low",0.982
same,normalized growth,"locus YIL066C, strain RNR3, active compounds read low",0.991
same,normalized growth,"locus YIL073C, strain SPO22, active compounds read low",0.932
same,normalized growth,"locus YIL125W, strain kgd1, active compounds read low",0.996
same,normalized growth,"locus YIR030C, strain dcg1, active compounds read low",0.962
same,normalized growth,"locus YJL092W, strain hpr5, active compounds read low",0.964
same,normalized growth,"locus YJL095W, strain BCK1 (second series), active compounds read low",0.953
same,normalized growth,"locus YJL095W, strain BCK1, active compounds read low",0.961 and 1
same,normalized growth,"locus YJL115W, strain asf1, active compounds read low",0.969
same,normalized growth,"locus YJL129C, strain trk1, active compounds read low",0.902
same,normalized growth,"locus YJL134W, strain LCB3, active compounds read low",0.993
same,normalized growth,"locus YJL154C, strain vps35, active compounds read low",0.964
same,normalized growth,"locus YJL164C, strain tpk1, active compounds read low",0.97
same,normalized growth,"locus YJL166W, strain qcr8, active compounds read low",0.926
same,normalized growth,"locus YJL168C, strain set2, active compounds read low",0.985
same,normalized growth,"locus YJL187C, strain SWE1 (second series), active compounds read low",0.985
same,normalized growth,"locus YJL187C, strain SWE1, active compounds read low",0.976
same,normalized growth,"locus YJR043C, strain POL32, active compounds read low",1.03
same,normalized growth,"locus YJR066W, strain TOR1, active compounds read low",0.958
